Key:
Settings in all cases: Compound Concentration (nM):1000
KIT-autoinhibited = tested on: KIT-autoinhibited
KIT = tested on: KIT
LATS1 = tested on: LATS1
LATS2 = tested on: LATS2
LCK = tested on: LCK
LIMK1 = tested on: LIMK1
LIMK2 = tested on: LIMK2
LKB1 = tested on: T1, LKB1
T1 construct: gene STK11

LOK = tested on: T2, LOK
T2 construct: gene STK10

LRRK2(G2019S) = tested on: LRRK2(G2019S)
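Also: KINOMEscan scanMAX binding as percent activity remaining versus control; lower means stronger binding.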

| SMILES | Percent Control (KIT-autoinhibited) | Percent Control (KIT) | Percent Control (LATS1) | Percent Control (LATS2) | Percent Control (LCK) | Percent Control (LIMK1) | Percent Control (LIMK2) | Percent Control (LKB1) | Percent Control (LOK) | Percent Control (LRRK2(G2019S)) |
| --- | --- | --- | --- | --- | --- | --- | --- | --- | --- | --- |
| COc1cc(N2CCN(C(C)C)CC2)ccc1Nc1nc(Nc2ccc(F)cc2C(=O)NC[C@@H](O)CO)c2cc[nH]c2n1 [GSK1392956A] | 100% | 100% | 100% | 95% | 100% | 92% | 75% | 81% | 100% | 5.4% |
| Cl.O=C(Nc1ccc(Oc2ccc3[nH]c(NC(=O)c4ccccc4)nc3c2)cc1)Nc1cc(C(F)(F)F)ccc1F [GW709042A] | 86% | 1.4% | 98% | 85% | 50% | 95% | 93% | 100% | 1% | 68% |
| COC(=O)Nc1nc2ccc(Oc3ccc(NC(=O)Nc4cc(C(F)(F)F)ccc4F)cc3)cc2s1.Cl [GW693917A] | 87% | 0.5% | 100% | 80% | 2.2% | 43% | 62% | 100% | 0.6% | 74% |
| NS(=O)(=O)c1ccc(Nc2ncc(-c3ccccc3)o2)cc1 [GW572399X] | 31% | 30% | 100% | 100% | 100% | 100% | 100% | 87% | 100% | 78% |
| COc1cc2ncnc(Nc3ccc4c(cnn4Cc4ccccc4)c3)c2cc1OC.Cl [GW282449A] | 100% | 100% | 100% | 100% | 23% | 95% | 100% | 100% | 13% | 100% |
| COc1ccc(COc2ccc(Cc3cnc(N)nc3N)cc2OC)cc1 [GW632580X] | 91% | 95% | 100% | 100% | 87% | 79% | 91% | 100% | 88% | 95% |
| Cl.O=S1CCN(Cc2ccc(-c3ccc4ncnc(Nc5ccc(OCc6ccccc6)c(F)c5)c4c3)o2)CC1 [GW576924A] | 100% | 100% | 100% | 100% | 100% | 100% | 100% | 100% | 100% | 100% |
| Cl.c1ccc(Cc2nc3ccc(Nc4ncnc5ccccc45)cc3[nH]2)cc1 [GR269666A] | 100% | 94% | 100% | 100% | 88% | 100% | 100% | 100% | 100% | 100% |
| COc1cc2ncn(-c3cc(O[C@H](C)c4ccccc4Cl)c(C(N)=O)s3)c2cc1OC [GSK237701A] | 100% | 49% | 99% | 86% | 52% | 100% | 54% | 75% | 0.3% | 69% |
| C[C@@H](Oc1cc(-n2cnc3ccc(OC4CCN(C)CC4)cc32)sc1C(N)=O)c1ccccc1Cl [GSK579289A] | 81% | 32% | 100% | 65% | 82% | 100% | 100% | 100% | 3.3% | 75% |
| COc1cc(C=NNc2ncnc3c2cnn3-c2ccccc2)ccc1O [GW513184X] | 100% | 42% | 90% | 100% | 34% | 100% | 100% | 69% | 100% | 100% |
| Nc1ncnc2occ(-c3ccc(NC(=O)Nc4cc(C(F)(F)F)ccc4F)cc3)c12 [GW770249X] | 31% | 0% | 100% | 91% | 25% | 100% | 94% | 83% | 0.4% | 81% |
| CC(C)COC(=O)c1ccc2c(c1)/C(=C/Nc1ccc(S(N)(=O)=O)cc1)C(=O)N2 [GW416981X] | 85% | 100% | 100% | 91% | 100% | 100% | 100% | 100% | 100% | 36% |
| COc1ccccc1-c1cc(/C=C2\C(=O)Nc3ncc(Br)cc32)cc(Br)c1O [GW442130X] | 100% | 70% | 100% | 100% | 100% | 100% | 100% | 73% | 100% | 93% |
| CCS(=O)(=O)c1ccc(OC)c(Nc2ncc(-c3cccc(OC)c3)o2)c1 [GW580509X] | 20% | 9.1% | 100% | 100% | 46% | 100% | 100% | 100% | 100% | 100% |
| Cl.O=C(O[C@H]1CN[C@H](C#Cc2cc3ncnc(Nc4ccc5c(cnn5Cc5ccccc5)c4)c3s2)C1)N1CCOCC1 [GSK200398A] | 96% | 100% | 100% | 100% | 81% | 100% | 100% | 100% | 63% | 84% |
| CN1CCN(C(=O)c2ccc(NC(=O)Nc3ccc(N(C)c4ccnc(Nc5ccc(CS(C)(=O)=O)cc5)n4)cc3)cc2)CC1.Cl [GW830263A] | 35% | 0% | 68% | 59% | 85% | 61% | 43% | 76% | 0.4% | 71% |
| Cc1cc(O)cc(C)c1/C=C/c1cncc(C(N)=O)c1 [GW435821X] | 77% | 2.1% | 100% | 96% | 25% | 100% | 100% | 100% | 100% | 74% |
| COc1ccc2[nH]c3c4[nH]c5ccc(OC)cc5c4c4c(c3c2c1)C(=O)NC4=O [GW296115X] | 72% | 24% | 100% | 43% | 85% | 91% | 81% | 99% | 88% | 2.6% |
| CN(C)CCNC(=O)Nc1ccc(N(C)c2ccnc(Nc3ccc(CS(C)(=O)=O)cc3)n2)cc1.Cl [GW830900A] | 59% | 0.1% | 92% | 88% | 93% | 85% | 100% | 83% | 14% | 76% |

Reference: paper PMC7826789 (International Journal of Molecular Sciences, 2021)
